{
  "source": "PubChem BioAssay (NCI)",
  "note": "Compounds without any hit were thinned out: in the full panel of roughly 83,000, 20% have a hit.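 How to read the values: 0–100, growth inhibition (40 = 60% inhibited); 0, no net growth; -100 to 0, cell death (-40 = 40% of starting cells died; -100 = all dead).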 A number with no mark means an inactive call. Activity calls are given as the source filed them. Rule for the calls: active = growth percent below 10; inactive = the rest.",
  "data": [
    {"system": "HL-60(TB) leukemia", "assay": "NCI-60 one-dose screen, 48 h (100 = growth as untreated, 0 = no growth, -100 = all killed)", "settings": "10 µM unless noted", "values": [
      {"smiles": "COc1ccc(CCN2COc3c([C@@H](C)CCC=C(C)C)ccc(C)c3C2)cc1OC", "growth": "29.1%"},
      {"smiles": "COc1cc(OC)c(/C=C/c2ccc3ccccc3[n+]2C)c(OC)c1", "growth": "-29.5% (active)"},
      {"smiles": "COc1ccc(C(=O)Cn2c(C(=O)c3ccc(Cl)cc3)nc3ccccc32)cc1", "growth": "42.2%"},
      {"smiles": "C#CC(=O)/C=C/CCCCCCC#CC(=O)CCC(=O)C#CCCCCCC/C=C/C(=O)C#C", "growth": "-70.1% (active)"},
      {"smiles": "CCOC(=O)C1C(=O)C=C(c2cnccn2)CC1c1ccc(OC)c(OC)c1", "note": "(stereo not given)", "growth": "63.9%"},
      {"smiles": "CCOC(=O)c1c(C)c2c(n1Cc1ccccc1)CSc1cc(C#N)c(=O)[nH]c1-2", "growth": "76.8% [100 µM]"},
      {"smiles": "O=C1c2ccccc2C(=O)c2c(N=Nc3[nH]c(=S)[nH]c3O)cccc21", "growth": "-32.1% (active)"},
      {"smiles": "Cc1cc2c3ccccc3ccc2[n+]2ccccc12", "growth": "46.2%"},
      {"smiles": "Nc1n[nH]c2ccc([C@@H]3Nc4ccc5[nH]ncc5c4[C@H]4C5C=CC(C5)[C@@H]34)cc12", "note": "(stereo not given in full)", "growth": "-24.9% (active)"},
      {"smiles": "O=C(Nc1cccc([N+](=O)[O-])c1)c1cc2ccccc2cc1O", "growth": "-54.1% (active)"},
      {"smiles": "COc1ccc2c(c1)cn1c3ccc(O)cc3[nH]c(=O)c21", "growth": "-21.7% (active)"},
      {"smiles": "N#CCNc1ccccc1N", "growth": "95.2%"},
      {"smiles": "CN(C)CC1C(=O)O[C@H]2[C@H]1CC/C(COC(=O)c1cc3ccccc3[nH]1)=C\\CC[C@@]1(C)O[C@@H]21", "note": "(stereo not given in full)", "growth": "-36% (active)"},
      {"smiles": "O=C(NCCOCCOCCNc1cccc2c1C(=O)N(C1CCCNC1=O)C2=O)c1cc2c(o1)C(=O)c1ccccc1C2=O", "note": "(stereo not given)", "growth": "-1.81% (active)"},
      {"smiles": "CC(=O)NCc1cc(C)c(C)cc1C", "growth": "99.2%"},
      {"smiles": "C=C1C(=O)O[C@H]2[C@H]1CC/C(COC(=O)/C=C\\C(=O)NCc1ccc(Cn3c(=O)sn(CCCl)c3=O)cc1)=C\\CC[C@@]1(C)O[C@@H]21", "growth": "-19.4% (active)"},
      {"smiles": "COc1cc(NC(=O)c2cc3ccccc3cc2O)c(OC)cc1Cl", "growth": "-29.2% (active)"},
      {"smiles": "C(=N/Nc1ncc(-c2cc3cc(-c4ccccc4)ccc3o2)s1)/c1cccs1", "growth": "96.4%"},
      {"smiles": "NNC(=O)c1ccc(-n2nc(-c3ccccc3)c3ccccc32)cc1", "growth": "93%"},
      {"smiles": "C/C(=C\\CCc1ccoc1)CC/C=C(\\C)CCCN1CCOCC1", "growth": "35.5%"},
      {"smiles": "O=[N+]([O-])c1ccc(N/N=C(\\C(=N/Nc2ccc([N+](=O)[O-])cc2[N+](=O)[O-])c2ccccc2)c2ccccc2)c([N+](=O)[O-])c1", "growth": "80.5%"},
      {"smiles": "Cc1c(C)c2c(c(C)c1NC(=O)/C=C\\C(=O)O)CCC(C)(CCCC(C)CCCC(C)CCCC(C)C)O2", "note": "(stereo not given)", "growth": "37.3%"},
      {"smiles": "CCN(CC)CC(O)c1cc(-c2ccc(Cl)cc2)nc2c(C)c(Cl)ccc12", "note": "(stereo not given)", "growth": "-71.5% (active)"},
      {"smiles": "O=C(/C=C/c1ccc(Cl)cc1)c1ccccc1", "growth": "99.9%"},
      {"smiles": "CC1=C[S+](c2ccccc2)c2cccc3cc4ccccc4c1c23", "note": "(stereo not given)", "growth": "-50.3% (active)"}
    ]}
  ]
}
